# Data from the supplement of paper PMC8728848.
# The full list was thinned out, with the strongest signals kept by preference.
# B1: a L Fucosidase (Thermotoga maritima) (protein)
# chain: MASMKPRYKPDWESLREHTVPKWFDKAKFGIFIHWGIYSVPGWATPTGELGKVPMDAWFFQNPYAEWYENSLRIKESPTWEYHVKTYGENFEYEKFADLFTAEKWDPQEWADLFKKAGAKYVIPTTKHHDGFCLWGTKYTDFNSVKRGPKRDLVGDLAKAVREAGLRFGVYYSGGLDWRFTTEPIRYPEDLSYIRPNTYEYADYAYKQVMELVDLYLPDVLWNNMGWPEKGKEDLKYLFAYYYNKHPEGSVNDRWGVPHWDFKTAEYHVNYPGDLPGYKWEFTRGIGLSFGYNRNEGPEHMLSVEQLVYTLVDVVSKGGNLLLNVGPKGDGTIPDLQKERLLGLGEWLRKYGDAIYGTSVWERCCAKTEDGTEIRFTRKCNRIFVIFLGIPTGEKIVIEDLNLSAGTVRHFLTGERLSFKNVGKNLEITVPKKLLETDSITLVLEAVEE
# Assays:
# Experiment in all cases: glycan array binding signal (z-score within array); higher = stronger binding
# Settings in all cases: glycan notation: IUPAC condensed, linker removed; mutation: D224N
# [1] = target: GlcNAc(a1-4)Gal(b1-4)GlcNAc(b1-3)Gal(b1-4)[Fuc(a1-3)]GlcNAc(b1-3)Gal(b1-4)[Fuc(a1-3)]GlcNAc
# Method in brief: (§1)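 Glycan array data came from 3228 arrays in the Consortium for Functional Glycomics database, and only arrays with an available protein sequence were kept. Glycan names were put into IUPAC-condensed notation, and columns mapping to the same glycan were averaged. The binding signal is a within-array Z-score, averaged across arrays of one protein sequence run at different concentrations or buffers and across linkers. A negative Z-score can be read as non-binding.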
# [2] = target: GlcNAc(b1-3)Gal(b1-4)GlcNAc(b1-3)Gal(b1-4)GlcNAc(b1-2)Man(a1-3)[GlcNAc(b1-3)Gal(b1-4)GlcNAc(b1-3)Gal(b1-4)GlcNAc(b1-2)Man(a1-6)]Man(b1-4)GlcNAc(b1-4)GlcNAc
# Method in brief: as §1
# [3] = target: GlcNAc(b1-3)Gal(b1-4)GlcNAc(b1-3)Gal(b1-4)GlcNAc(b1-2)[GlcNAc(b1-3)Gal(b1-4)GlcNAc(b1-3)Gal(b1-4)GlcNAc(b1-6)]Man(a1-6)[GlcNAc(b1-3)Gal(b1-4)GlcNAc(b1-3)Gal(b1-4)GlcNAc(b1-2)Man(a1-3)]Man(b1-4)GlcNAc(b1-4)[Fuc(a1-6)]GlcNAc
# Method in brief: as §1
# [4] = target: GlcNAc(b1-3)Gal(b1-4)GlcNAc(b1-3)Gal(b1-4)GlcNAc(b1-3)Gal(b1-4)GlcNAc(b1-2)Man(a1-3)[GlcNAc(b1-3)Gal(b1-4)GlcNAc(b1-3)Gal(b1-4)GlcNAc(b1-3)Gal(b1-4)GlcNAc(b1-2)Man(a1-6)]Man(b1-4)GlcNAc(b1-4)[Fuc(a1-6)]GlcNAc
# Method in brief: as §1
# [5] = target: GlcNAc(b1-3)Gal(b1-4)GlcNAc(b1-3)Gal(b1-4)GlcNAc(b1-3)Gal(b1-4)GlcNAc(b1-3)Gal(b1-4)GlcNAc(b1-2)Man(a1-3)[GlcNAc(b1-3)Gal(b1-4)GlcNAc(b1-3)Gal(b1-4)GlcNAc(b1-3)Gal(b1-4)GlcNAc(b1-3)Gal(b1-4)GlcNAc(b1-2)Man(a1-6)]Man(b1-4)GlcNAc(b1-4)GlcNAc
# Method in brief: as §1
# [6] = target: GlcNAc(b1-3)Gal(b1-4)GlcNAc(b1-6)[GlcNAc(b1-3)Gal(b1-3)]GalNAc
# Method in brief: as §1
# [7] = target: GlcNAc(b1-4)[GlcNAc(b1-6)]GalNAc
# Method in brief: as §1
# [8] = target: Kdn(a2-3)Gal(b1-4)[Fuc(a1-3)]GlcNAc
# Method in brief: as §1
# [9] = target: Man(a1-2)Man(a1-2)Man(a1-6)[Man(a1-3)]Man
# Method in brief: as §1
# Man(a1-3)[Man(a1-6)]Man = target: Man(a1-3)[Man(a1-6)]Man
# Method in brief: as §1
# [10] = target: Man(a1-3)[Man(a1-6)]Man(a1-6)[Man(a1-3)]Man
# Method in brief: as §1
# [11] = target: Neu5Ac(a2-3)Gal(b1-4)GlcNAc(b1-3)Gal
# Method in brief: as §1
# [12] = target: Neu5Ac(a2-3)Gal(b1-4)GlcNAc(b1-3)Gal(b1-4)[Fuc(a1-3)]GlcNAc
# Method in brief: as §1
# [13] = target: Neu5Ac(a2-3)Gal(b1-4)GlcNAc(b1-3)[Neu5Ac(a2-3)Gal(b1-4)GlcNAc(b1-6)]GalNAc
# Method in brief: as §1
# [14] = target: Neu5Ac(a2-3)Gal(b1-4)[Fuc(a1-3)]GlcNAc(b1-3)Gal(b1-4)GlcNAc
# Method in brief: as §1
# [15] = target: Neu5Ac(a2-3)Gal(b1-4)[Fuc(a1-3)]GlcNAc(b1-6)[Neu5Ac(a2-3)Gal(b1-3)]GalNAc
# Method in brief: as §1
# [16] = target: Neu5Ac(a2-3)Gal6S(b1-4)[Fuc(a1-3)]GlcNAc
# Method in brief: as §1
# [17] = target: Neu5Ac(a2-6)Gal(b1-4)GlcNAc(b1-2)Man(a1-3)Man(b1-4)GlcNAc(b1-4)GlcNAc
# Method in brief: as §1
# [18] = target: Neu5Ac(a2-6)Gal(b1-4)GlcNAc(b1-2)Man(a1-6)[Man(a1-3)]Man(b1-4)GlcNAc(b1-4)GlcNAc
# Method in brief: as §1
# [19] = target: Neu5Ac(a2-6)Gal(b1-4)GlcNAc(b1-3)Gal(b1-4)GlcNAc(b1-2)Man(a1-3)[Neu5Ac(a2-6)Gal(b1-4)GlcNAc(b1-3)Gal(b1-4)GlcNAc(b1-2)Man(a1-6)]GalNAc
# Method in brief: as §1
# [20] = target: Neu5Ac(a2-6)Gal(b1-4)GlcNAc(b1-3)Gal(b1-4)GlcNAc(b1-3)Gal(b1-4)GlcNAc(b1-2)Man(a1-3)[Neu5Ac(a2-6)Gal(b1-4)GlcNAc(b1-3)Gal(b1-4)GlcNAc(b1-3)Gal(b1-4)GlcNAc(b1-2)Man(a1-6)]GalNAc
# Method in brief: as §1
# [21] = target: Neu5Ac(a2-6)Gal(b1-4)GlcNAc(b1-3)GalNAc
# Method in brief: as §1
# [22] = target: Neu5Ac(a2-8)Neu5Ac(a2-3)Gal(b1-4)Glc
# Method in brief: as §1
# [23] = target: Neu5Ac(a2-8)Neu5Ac(a2-8)Neu5Ac(a2-3)Gal(b1-4)Glc
# Method in brief: as §1
# [24] = target: Neu5Ac(a2-8)Neu5Ac(a2-8)Neu5Ac(a2-3)[GalNAc(b1-4)]Gal(b1-4)Glc
# Method in brief: as §1
binder,measurement,setting,value
B1,glycan array binding signal (z-score),[1],0.08
same,glycan array binding signal (z-score),[2],0.079
same,glycan array binding signal (z-score),[3],0.296
same,glycan array binding signal (z-score),[4],3.94
same,glycan array binding signal (z-score),[5],-0.204
same,glycan array binding signal (z-score),[6],1.65
same,glycan array binding signal (z-score),[7],-0.289
same,glycan array binding signal (z-score),[8],0.051
same,glycan array binding signal (z-score),[9],-0.125
same,glycan array binding signal (z-score),Man(a1-3)[Man(a1-6)]Man,0.332
same,glycan array binding signal (z-score),[10],0.223
same,glycan array binding signal (z-score),[11],-0.187
same,glycan array binding signal (z-score),[12],1.75
same,glycan array binding signal (z-score),[13],0.483
same,glycan array binding signal (z-score),[14],1.9
same,glycan array binding signal (z-score),[15],2.83
same,glycan array binding signal (z-score),[16],-0.732
same,glycan array binding signal (z-score),[17],1.99
same,glycan array binding signal (z-score),[18],0.081
same,glycan array binding signal (z-score),[19],2.02
same,glycan array binding signal (z-score),[20],10.5
same,glycan array binding signal (z-score),[21],1.83
same,glycan array binding signal (z-score),[22],-0.893
same,glycan array binding signal (z-score),[23],0.654
same,glycan array binding signal (z-score),[24],0.362
